Here are results for 10 compounds from PubChem BioAssay (EPA / NIEHS).

The nature of assay [1]: BSK_BT_PBMCCytotoxicity: PBMC Cytotoxicity Assessment in the BioMAP Diversity Plus: BT Assay (AID 2284225).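 Note: PBMC viability measured by Alamar Blue dye reduction fluorescence.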 The conditions noted are these: primary human B cells with PBMC. In short, it runs like this: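 75,000 cells/well; cpd 1 h → SEB + TSST-1 (20 ng/mL final each) → 90 h → Alamar Blue 6 h → fluor. 546/580 nm. DMSO = neg. control/baseline.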
Read-out in assay [2]: Secreted IgG (sIgG), gene 3500
The assay is described as follows: BSK_BT_sIgG: BioMAP Diversity Plus: BT Assay for Secreted IgG (sIgG) Biomarker Activity (AID 2284226). The conditions noted are these: primary human B cells with PBMC. In outline: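 B cells co-cultured with PBMC were dosed with chemical and secreted IgG quantified by ELISA at 24 h. Activity was fitted in the positive direction relative to DMSO as negative control and baseline.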

Assay [3] in a line: BSK_BT_Bcell_Proliferation: Viability Assessment in the BioMAP Diversity Plus: BT Assay for B cell Proliferation (AID 2284227). As to conditions: primary human B cells with PBMC. In short, it runs like this: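 Read-out is absorbance at 560 nm from sulforhodamine B staining of total protein, reflecting relative cell numbers in a human B cell and PBMC co-culture after 72 h of chemical exposure. Values were referenced to DMSO.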

Read-out in assay [4]: Interleukin 6 (IL6), IL6 (gene 3569)
The assay is described as follows: BSK_BT_xIL6: BioMAP Diversity Plus: BT Assay for Interleukin 6 (IL6) Biomarker Activity (AID 2284228). The conditions noted are these: primary human B cells with PBMC. In short, it runs like this:
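Readout: secreted IL-6 via Luminex xMAP multiplex, 24 h post-dosing. System: primary human B cells co-cultured with PBMC. Signal change scored relative to DMSO vehicle, positive fitting direction.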

Read-out in assay [5]: Interleukin 17A (IL17A), IL17A (gene 3605)
As to the kind of experiment: BSK_BT_xIL17A: BioMAP Diversity Plus: BT Assay for Interleukin 17A (IL17A) Biomarker Activity (AID 2284229). The conditions noted are these: primary human B cells with PBMC. In outline: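 Luminex xMAP readout of secreted IL-17A; human B cell + PBMC co-culture; 24 h post-dose; positive-direction fit vs DMSO negative control.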

Read-out in assay [6]: Tumor necrosis factor (Homo sapiens) (UniProt P01375)
As to the kind of experiment: BSK_BT_xTNFa: BioMAP Diversity Plus: BT Assay for Tumor necrosis factor alpha (TNF-alpha) Biomarker Activity (AID 2284230). As to conditions: primary human B cells with PBMC. In short, it runs like this:
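Human primary co-culture of B cells and peripheral blood mononuclear cells; TNF-alpha in supernatant, 24 h post-dose, Luminex multiplex; DMSO = baseline.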

Read-out in assay [7]: Vascular cell adhesion molecule 1 (VCAM1), VCAM1 (gene 7412)
The assay is described as follows: BSK_MyoF_VCAM1: BioMAP Diversity Plus: MyoF Assay for Vascular cell adhesion molecule 1 (VCAM1) Biomarker Activity (AID 2284231). As to conditions: primary human lung fibroblasts. In outline: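 MyoF system, lung fibroblasts; 24 h post-dose; VCAM-1 by ELISA; gain-of-signal fit vs DMSO baseline.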

Assay [8] can be described thus: CCTE_Mundy_HCI_Cortical_Synap_Neur_Matur_BPCount: CCTE's Synaptogenesis and Neurite Maturation Assay in rat cortical cells for Branch Point Count, Mundy Lab (AID 2284211). In outline:
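Branch point number is quantified by automated imaging of fluorescently labelled neurites and synapses in rat primary cortical neurons exposed from DIV 7 to DIV 12. Activity is analysed relative to DMSO negative control.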

A short description of assay [9]: CCTE_Mundy_HCI_Cortical_NOG_NeuriteCount: CCTE's Neurite Outgrowth Assay in rat cortical cells for Neurite Count, Mundy Lab (AID 2284212).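 Note: cells fixed about two days after chemical exposure began.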 In outline:
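Neurite number per cell from high-content imaging of betaIII-tubulin immunostaining, with Hoechst nuclear counterstain.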

The nature of assay [10]: CCTE_Mundy_HCI_Cortical_NOG_NeuriteLength: CCTE's Neurite Outgrowth Assay in rat cortical cells for Neurite Length, Mundy Lab (AID 2284213).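 Note: neurites imaged about 48 to 50 h after chemical exposure began.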 In short, it runs like this:
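Neurite length was read by high-content imaging of βIII-tubulin-labelled neurites in rat primary cortical cultures. Activity was fitted relative to DMSO.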

The nature of assay [11]: CCTE_Mundy_HCI_Cortical_Synap_Neur_Matur_NeuriteLength: CCTE's Synaptogenesis and Neurite Maturation Assay in rat cortical cells for Neurite Length, Mundy Lab (AID 2284214). In short, it runs like this: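 Rat primary cortical cells were plated, treated with AraC at DIV 5 to arrest glial growth, then chemical-dosed with media change at DIV 7 through DIV 12. Fixed cells stained for MAP2, synaptophysin and Hoechst; neurite length quantified by high-content imaging.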

The nature of assay [12]: CCTE_Mundy_HCI_Cortical_Synap_Neur_Matur_NeuriteSpotCountPerNeuron: CCTE's Synaptogenesis and Neurite Maturation Assay in rat cortical cells for Neurite Spot Count per Neuron Count, Mundy Lab (AID 2284215). In outline: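 Read-out: neurite-associated synaptophysin puncta per neuron, imaged by high-content analysis after MAP2, synaptophysin and Hoechst staining. Rat primary cortical cultures, dosed DIV 7 through DIV 12; DMSO served as baseline.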

Assay [13] can be described thus: CCTE_Mundy_HCI_Cortical_Synap_Neur_Matur_SynapseCount: CCTE's Synaptogenesis and Neurite Maturation Assay in rat cortical cells for Synapse Count, Mundy Lab (AID 2284218). In short, it runs like this: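 Rat primary cortical cells in 96-well plates received AraC at DIV 5 and were dosed with chemicals at DIV 7 with media change, through DIV 12 (288.33 h). Synapses per neuron counted by high-content imaging of MAP2/synaptophysin/Hoechst staining, versus DMSO baseline.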

Assay [14] can be described thus: CCTE_Mundy_HCI_Cortical_Synap_Neur_Matur_NeuriteCount: CCTE's Synaptogenesis and Neurite Maturation Assay in rat cortical cells for Neurite Count, Mundy Lab (AID 2284222). In short, it runs like this:
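Primary rat cortical cells were plated, treated with AraC at DIV 5, then exposed to chemicals from DIV 7 through DIV 12. After fixation and immunostaining for MAP2 and synaptophysin, imaging quantified neurites, with DMSO as the negative control.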

Assay [15] can be described thus: CCTE_Mundy_HCI_Cortical_Synap_Neur_Matur_CellBodySpotCount: CCTE's Synaptogenesis and Neurite Maturation Assay in rat cortical cells for Cell Body Spot Count, Mundy Lab (AID 2284223). In short, it runs like this: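 Read-out: cell body-associated synaptophysin puncta per neuron, imaged after MAP2, synaptophysin and Hoechst staining. Rat cortical cells, AraC DIV 5, chemical dosing DIV 7, fixation DIV 12. Activity fitted in positive direction relative to DMSO baseline.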

Assay [16] in a line: CCTE_Mundy_HCI_hNP1_Pro_ResponderAvgInten: CCTE's Proliferation Assay in human neuroprogenitor cells, Mundy Lab (AID 2284224; active = hit-call score of the fitted dose curve at least 0.9, where 1 is the maximum;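 note: human neural progenitor cells hNP1 derived from WA09 embryonic stem cells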). In outline:
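Proliferation read as average intensity of BrdU-positive cells, imaged at 26.25 h post-dosing: chemical exposure started after 40–44 h culture, BrdU during final 4 h, paraformaldehyde fixation. Positive-direction fit relative to DMSO.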

The nature of assay [17]: CCTE_Mundy_HCI_hN2_NOG_NeuriteCount: CCTE's Neurite Outgrowth Assay in human hN2 cells for Neurite Count, Mundy Lab (AID 2284219; active = hit-call score of the fitted dose curve at least 0.9, where 1 is the maximum). In outline: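 In this morphology assay, hNP1-derived neurons received test chemical 2 h post-plating and were fixed two days later in warm paraformaldehyde/sucrose containing Hoechst 33342. Neurites, labelled by rabbit anti-βIII-tubulin (1:800) and Alexa Fluor-488 (1:500), were counted automatically.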

Assay [18] in a line: CCTE_Mundy_HCI_hN2_NOG_NeuriteLength: CCTE's Neurite Outgrowth Assay in human hN2 cells for Neurite Length, Mundy Lab (AID 2284220; active = hit-call score of the fitted dose curve at least 0.9, where 1 is the maximum). In outline:
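Read-out is neurite length from high-content imaging of βIII-tubulin/Alexa Fluor-488-labelled neurons, referenced to DMSO controls.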

Assay [19] is described as follows: CCTE_Mundy_HCI_hN2_NOG_NeuronCount: CCTE's Neurite Outgrowth Assay in human hN2 cells for Neuron Count, Mundy Lab (AID 2284221; active = hit-call score of the fitted dose curve at least 0.9, where 1 is the maximum). In outline: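 Read-out is the number of betaIII-tubulin-positive neurons imaged by automated high-content analysis, with DMSO as negative control.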

Where “and” joins values, the source holds several entries; their conditions need not be identical. Identical values can stand only once. Records with an inconclusive call do not appear. A structure can be active in one record and inactive in another. Calls of active or inactive are those of the source. Rule for the calls, unless noted: active = hit-call score of the fitted dose curve at least 0.9, where 1 is the maximum; inactive = score below 0.9.

Sequence of Tumor necrosis factor (Homo sapiens) (P01375 whole entry, looked up): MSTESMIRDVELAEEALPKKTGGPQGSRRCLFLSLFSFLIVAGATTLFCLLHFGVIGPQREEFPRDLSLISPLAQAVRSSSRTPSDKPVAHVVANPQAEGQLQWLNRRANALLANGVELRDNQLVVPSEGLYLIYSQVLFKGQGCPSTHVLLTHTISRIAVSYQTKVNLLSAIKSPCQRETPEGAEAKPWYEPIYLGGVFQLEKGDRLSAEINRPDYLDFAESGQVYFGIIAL

The term AC50 denotes the concentration giving half of the maximal activity seen. Take `C=COC(=O)C(C)(C)CCCCCC`: the outcome in [1], in assay [2], in [3], in assay [4], in [5] and in assay [6] was inactive. Besides, in assay [7], the AC50 was 31 µM (active).
For `CCCCC(CC)C(=O)OCCOCCOCCOCCOC(=O)C(CC)CCCC` (stereo not given), the outcome in assay [1], in assay [5] and in assay [7] was inactive. Moreover, the AC50 was 25.2 µM (active) in [2], 28.4 µM (active) in [3], 0.016 µM (active) in assay [4] and 0.016 µM (active) in [6].
Regarding `CC(C)c1c(C(=O)Nc2ccccc2)c(-c2ccccc2)c(-c2ccc(F)cc2)n1CC[C@@H](O)C[C@@H](O)CC(=O)O`, the AC50 was 0.779 µM (active) in assay [8]; 0.158 µM (active) in assay [9]; 0.145 µM (active) in assay [10]; 2.82 µM (active) in assay [11]; 3.05 µM (active) in assay [12]; 3.58 µM (active) in [13]. Also, the AC50 in [14] is 3.35 µM (active); in [15], 4.68 µM (active). For the same compound, the outcome in assay [16] was inactive.
Consider `OCC(F)(F)C(F)(F)C(F)(F)C(F)(F)C(F)(F)C(F)(F)C(F)(F)C(F)(F)C(F)(F)C(F)(F)C(F)(F)F`, for which the compound was called inactive in [16], in [1], in assay [2], in assay [4], in assay [5] and in assay [6]. For the same compound, the outcome in [7] was inactive. Further, the AC50 is 0.0655 µM (active) in assay [1]; 174 nM (active) and 835 nM (active) in [3]; 0.0554 µM (active) in assay [5].
For `O=C(CCCN1CCC(O)(c2ccc(Cl)cc2)CC1)c1ccc(F)cc1`, the AC50 in assay [10] was 6.16 µM (active); in assay [11], 21.2 µM (active); in [12], 17.8 µM (active); in assay [13] it was 18.4 µM (active); in [17], 37.9 µM (active); in assay [18] it was 22.4 µM (active). The AC50 in [19] is 20.3 µM (active). In addition, in assay [15], the result was inactive.
As for `O=P(O)(O)CCC(F)(F)C(F)(F)C(F)(F)C(F)(F)C(F)(F)C(F)(F)C(F)(F)C(F)(F)F`, the outcome in assay [1], in [2], in [4], in [5], in assay [6] and in assay [7] was inactive. Moreover, the AC50 was 30 µM (active) and 53.9 µM (active) in assay [3]; 30 µM (active) in assay [6].
Take `CN(C)c1ccc(C(=C2C=CC(=[N+](C)C)C=C2)c2ccccc2)cc1`: the AC50 in assay [1] was 0.993 µM (active); in assay [2] it was 0.227 µM (active); in [3], 0.248 µM (active); in assay [4], 1.13 µM (active); in [5], 0.28 µM (active); in assay [6], 0.805 µM (active). Also, in assay [7], the AC50 was 0.0764 µM (active).
Take `C=CC(C)(CCC=C(C)C)OC(C)=O` (stereo not given): the result in assay [1], in assay [2], in [3], in [4], in assay [5] and in [6] was inactive. For the same compound, the outcome in [7] was inactive.
For `O=P(O)(O)CCC(F)(F)C(F)(F)C(F)(F)C(F)(F)C(F)(F)C(F)(F)F`, in assay [1], the AC50 is 12.2 µM (active). For the same compound, the outcome in assay [1], in assay [2], in [3], in [4], in assay [5] and in assay [6] was inactive. Moreover, in [7], the outcome was inactive.
As to `O=C(O)CCC(F)(F)C(F)(F)C(F)(F)C(F)(F)C(F)(F)F`, the outcome in [1], in [2], in assay [3], in [4], in assay [5] and in assay [6] was inactive. Also, the outcome in assay [7] was inactive. Further, the AC50 was 30 µM (active) in [2] and 6.31 µM (active) in [3].
